PubChem BioAssay (NCATS)
“And” between values parts separate entries of the source, which are not always exact repeats. Equal entries are not always repeated. Records with an inconclusive call do not appear. The source made the active and inactive calls. Calls come from the whole dose curve; as a rule, active = well fitted curve in the direction sought with a large enough effect; inconclusive = small, poorly fitted or top-dose-only effect, or another doubt; inactive = no such curve, though single readings can be large; an effect the other way counts as inactive or inconclusive.

Columns and labels:
[1] = target: Cellular tumor antigen p53 (Homo sapiens) (UniProt P04637); assay: Primary qHTS for small molecule compounds that upregulate eGFP-tagged delta133p53alpha (in N-terminal) cells. (AID 2060322); settings: NCI-H358 eGFP-delta133p53alpha fluorescence, 24 h; activation: active compounds read high; note: nearly all actives have a fitted effect of over 75% in size; note: potency is the fitted concentration of half-maximal effect;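 for activation: cells pre-induced with doxycycline then dosed without doxycycline; 0% = DMSO vehicle and 100% = reference activator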
How it was run: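 NCI-H358 cells pre-induced 24 h with 10 ng/ml doxycycline for eGFP-delta133p53alpha, plated dox-free and exposed 24 h at 37C to titrated compounds. Fixed, Hoechst-stained; gated GFP peak intensity by laser scanning cytometry, normalized to DMSO (0%) and 57.5 uM 5-azacytidine (100%).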

[2] = target: Aldehyde dehydrogenase, mitochondrial (Homo sapiens) (UniProt P05091); assay: qHTS for Inhibitors of the Aldehyde Dehydrogenase Family (ALDH2) Primary screen (AID 2061308); settings: ALDH2 enzyme inhibition qHTS, 1536-well; series mostly up to 56 µM;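 note: plate controls were vehicle for no effect and reference inhibitor for full effect; nearly all actives have a fitted effect of over 55% in size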
[3] = target: Retinaldehyde dehydrogenase 3 (Homo sapiens) (UniProt P47895); assay: qHTS for Inhibitors of the Aldehyde Dehydrogenase Family (ALDH1A3) Validation screen (AID 2061312); settings: ALDH1A3 enzyme inhibition qHTS validation, fluorescence; series mostly up to 84.7 µM; note: nearly all actives have a fitted effect of over 45% in size; note: potency is the fitted concentration of half-maximal effect
[4] = target: Retinaldehyde dehydrogenase 3 (Homo sapiens) (UniProt P47895); assay: qHTS for Inhibitors of the Aldehyde Dehydrogenase Family (ALDH1A3) Primary screen (AID 2061315); settings: ALDH inhibition qHTS; series mostly up to 56 µM;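 note: plate controls were DMSO vehicle for no effect and reference inhibitor for full effect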
[5] = BET inhibitor-based combinations targeting novel dependencies in MECOM-rearranged (r) AML: MV-4-11 cell line (AID 2202233); settings: MV-4-11 AML viability, CellTiter-Glo luminescence, 48 h; series mostly up to 46 µM; note: nearly all actives have a fitted effect of over 45% in size; note: potency is the fitted concentration of half-maximal effect
How it was run: (§1)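 Luminescent ATP readout (CellTiter-Glo, 15 min at room temperature) after 48 hr drug exposure gave viability. Dose-response curves, normalized to DMSO and empty-well controls, were summarized as area under the curve and its mean-centred Z-score.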

[6] = BET inhibitor-based combinations targeting novel dependencies in MECOM-rearranged (r) AML: UCSD-AML1 cell line (AID 2202235); settings: UCSD-AML1 AML cells viability, CellTiter-Glo, 48 h; series mostly up to 46 µM; note: nearly all actives have a fitted effect of over 40% in size; note: potency is the fitted concentration of half-maximal effect
How it was run: as §1

[7] = BET inhibitor-based combinations targeting novel dependencies in MECOM-rearranged (r) AML: HNT-34 cell line (AID 2202234); settings: HNT-34 AML viability, CellTiter-Glo luminescence, 48 h; series mostly up to 46 µM; note: nearly all actives have a fitted effect of over 35% in size; note: potency is the fitted concentration of half-maximal effect
How it was run: as §1

[8] = BET inhibitor-based combinations targeting novel dependencies in MECOM-rearranged (r) AML: OCI-AML3 cell line (AID 2202232); settings: CellTiter-Glo luminescence, 48 h; Potency: OCI-AML3 viability; series mostly up to 46 µM; note: nearly all actives have a fitted effect of over 35% in size; note: potency is the fitted concentration of half-maximal effect
How it was run: (§2)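 Luminescent ATP readout (CellTiter-Glo) after 48 hr drug exposure gives viability. Curves span 11 concentrations and are normalized to DMSO and empty wells. Activity is reported as area under the curve and its Z-transform within each cell line.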

[9] = BET inhibitor-based combinations targeting novel dependencies in MECOM-rearranged (r) AML: AML-194 cell line (AID 2202237; note: nearly all actives have a fitted effect of over 40% in size; note: potency is the fitted concentration of half-maximal effect); settings: AML-194 (MECOM-r AML) viability, CellTiter-Glo, 48 h; series mostly up to 46 µM
How it was run: as §2

[10] = BET inhibitor-based combinations targeting novel dependencies in MECOM-rearranged (r) AML: SET-2 cell line (AID 2202231); settings: SET-2 AML cells viability, CellTiter-Glo luminescence, 48 h; viability: active compounds read low, concentration not given here; note: nearly all actives have a fitted effect of over 35% in size; note: potency is the fitted concentration of half-maximal effect;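 for viability: plate controls were DMSO treated cells for no effect and wells without cells for full effect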
How it was run: as §2

[11] = BET inhibitor-based combinations targeting novel dependencies in MECOM-rearranged (r) AML: AML-191 cell line (AID 2202236; note: nearly all actives have a fitted effect of over 35% in size; note: potency is the fitted concentration of half-maximal effect); settings: AML-191 viability, CellTiter-Glo luminescence, 48 h; series mostly up to 46 µM
How it was run: as §2

Sequence of Cellular tumor antigen p53 (Homo sapiens) (P04637 whole entry, looked up): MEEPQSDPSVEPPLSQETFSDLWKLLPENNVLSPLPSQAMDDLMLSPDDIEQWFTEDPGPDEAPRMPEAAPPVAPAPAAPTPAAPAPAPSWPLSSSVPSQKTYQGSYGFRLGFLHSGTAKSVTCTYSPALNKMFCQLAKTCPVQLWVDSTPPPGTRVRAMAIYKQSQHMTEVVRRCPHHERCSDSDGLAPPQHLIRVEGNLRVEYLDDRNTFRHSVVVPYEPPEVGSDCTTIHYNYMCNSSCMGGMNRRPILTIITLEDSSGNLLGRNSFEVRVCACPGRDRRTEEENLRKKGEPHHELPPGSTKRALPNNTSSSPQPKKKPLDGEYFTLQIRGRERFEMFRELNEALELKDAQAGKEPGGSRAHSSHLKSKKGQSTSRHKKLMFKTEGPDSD

O=C1Nc2ccc(Cl)cc2[C@@](C#CC2CC2)(C(F)(F)F)O1
inactive: activation [1] 17.5% and 0% | Potency [2] | Potency [3] | Potency [4] | Potency [6]
active: Potency [5] 23.5 µM and 20.9 µM

O=C(NCCCNc1nc(Nc2cccc(CN3CCOCC3)c2)ncc1C1CC1)C1CCC1
active: Potency [7] 16.6 µM
inactive: activation [1] -15.3% | Potency [2] | Potency [3] | Potency [4]

CC(C)n1cnc2c(NCCc3ccc(O)cc3)nc(-c3csc4ccccc34)nc21
active: Potency [8] 20.9 µM | Potency [9] 20.9 µM
inactive: activation [1] 28% and 17.7% | Potency [2] | Potency [3] | Potency [4]

CN(C(=O)c1ccc(F)cc1C(F)(F)F)C1CCN(c2nnc(-c3ccnn3C)c3ccccc23)CC1
active: Potency [5] 16.6 µM
inactive: activation [1] 36.5% and 1.43% | Potency [2] | Potency [3] | Potency [4] | Potency [6] | Potency [9]

CCN(CC)Cc1ccc2cc(COC(=O)Nc3ccc(C(=O)NO)cc3)ccc2c1
inactive: Potency [2] | Potency [3]
active: Potency [1] 30.1 µM and 27.3 µM | Potency [10] 0.662 µM | Potency [5] 0.372 µM | Potency [7] 0.934 µM | Potency [6] 0.525 µM | Potency [11] 0.742 µM | Potency [9] 0.934 µM

CCCCn1c(=O)n(Cc2ccccc2F)c(=O)c2[nH]c(Cc3ccc(NC(C)=O)cc3)nc21
inactive: activation [1] 0.477% | Potency [2] | Potency [3] | Potency [4] | Potency [8] | Potency [5] | Potency [6] | Potency [11] | Potency [9]

Cc1cc(N2CCOCC2)ccc1Nc1nc(NC2CCCCC2)c2[nH]cnc2n1
inactive: activation [1] 7.16% | Potency [2] | Potency [3] | Potency [4]
active: Potency [5] 1.32 µM | Potency [9] 4.17 µM

c1ccc(CNc2nc(N3CCOc4ccccc43)nc3c2CCCC3)cc1
inactive: activation [1] -5.48% and -6.21% | Potency [2] | Potency [3] | Potency [4] | Potency [8] | Potency [6] | Potency [9]

O=C1[C@H](CC[C@H](O)c2ccc(F)cc2)[C@@H](c2ccc(O)cc2)N1c1ccc(F)cc1
active: Potency [5] 16.6 µM
inactive: activation [1] -8.47% and 7.16% | Potency [2] | Potency [3] | Potency [4]

CC[C@H](CC#N)OC(=O)N[C@@H](C)c1cccc(NC(=O)Nc2ccc(-c3cnco3)c(OC)c2)c1
active: Potency [5] 0.235 µM | Potency [7] 0.525 µM | Potency [6] 0.296 µM
inactive: activation [1] 7.84% and -10.5% | Potency [2] | Potency [3] | Potency [4]

FC(F)(F)c1ccc(CNc2ccc(Cc3c[nH]c4ncccc34)cn2)cc1
inactive: activation [1] 2.39% | Potency [2] | Potency [3] | Potency [4]
active: Potency [5] 0.525 µM | Potency [11] 13.2 µM | Potency [9] 16.6 µM

CCc1cccc2c3c([nH]c12)[C@@](CC)(CC(=O)O)OCC3
inactive: activation [1] -4.77% | Potency [2] | Potency [3] | Potency [4] | Potency [8] | Potency [7] | Potency [6] | Potency [11] | Potency [9]

CCNC1(C(N)=O)CCN(c2ncnc3c2nc(-c2ccccc2Cl)n3-c2ccc(Cl)cc2)CC1
inactive: activation [1] 0.477% | Potency [2] | Potency [3] | Potency [4] | Potency [8] | Potency [6]

COc1ccc2c(Oc3ccc(NC(=O)c4c(C)n(CC(C)(C)O)n(-c5ccccc5)c4=O)cc3F)ccnc2c1
inactive: activation [1] -9.3% and -1.91% | Potency [2] | Potency [3] | Potency [4] | Potency [6]
active: Potency [5] 0.209 µM | Potency [11] 20.9 µM

N#Cc1ccc(Oc2ccc3c(c2)COB3O)cc1
inactive: activation [1] 19.4% and -4.77% | Potency [2] | viability [10] 109% | Potency [7]
active: Potency [3] 2.82 µM | Potency [11] 13.2 µM

Cc1nc2c([nH]1)CCN(C(=O)c1ccc(NC(=O)c3ccccc3-c3ccccc3)cc1)c1ccccc1-2
inactive: activation [1] -5.73% and -5.25% | Potency [2] | Potency [3] | Potency [4] | Potency [6] | Potency [9]
active: Potency [8] 14.8 µM | Potency [5] 20.9 µM

O=C(Nc1cccc(C(F)(F)F)c1)Nc1cc(S(=O)(=O)NC2CC2)ccc1-c1ccsc1
active: Potency [5] 26.3 µM
inactive: activation [1] 29.6% and 2.39% | Potency [2] | Potency [3] | Potency [4]

COc1ccc2c(Oc3ccc(NC(=O)c4c(C)n(CC(C)(C)O)n(-c5ccccc5)c4=O)nc3)ccnc2c1
inactive: activation [1] 16.6% and 11.9% | Potency [2] | Potency [3] | Potency [4]
active: Potency [5] 0.372 µM | Potency [7] 3.32 µM

CN[C@@H](C)C(=O)N[C@H]1CN(C(=O)CC(C)C)CC[C@H]2CC[C@@H](C(=O)NC(c3ccccc3)c3ccccc3)N2C1=O
inactive: activation [1] 28.1% | Potency [2] | Potency [3] | Potency [4] | Potency [9]
